# Measurements reported in PubChem BioAssay (NCATS).
# Inconclusive results are not listed. Where a call stands in place of a potency, no number is given. Calls of active or inactive are those of the source. Calls come from the whole dose curve; as a rule, active = well fitted inhibition curve with a large enough effect; inconclusive = small, poorly fitted or top-dose-only effect; inactive = no such curve, though single readings can be large or run the other way.
# Molecular target: Rap guanine nucleotide exchange factor 4 (Homo sapiens) (UniProt Q8WZA2)
# Assay: Confirmatory qHTS for antagonist of cAMP-regulated guanine nucleotide exchange factor 4 (EPAC2) (AID 1645885); note: nearly all actives have a fitted effect of over 25% in size; note: potency is the fitted concentration of half-maximal effect
# Conditions: EPAC2 Rap1B-BODIPY-GDP exchange fluorescence, biochemical; series mostly up to 12.7 µM
# Rap guanine nucleotide exchange factor 4 (Homo sapiens), sequence (Q8WZA2 whole entry, looked up): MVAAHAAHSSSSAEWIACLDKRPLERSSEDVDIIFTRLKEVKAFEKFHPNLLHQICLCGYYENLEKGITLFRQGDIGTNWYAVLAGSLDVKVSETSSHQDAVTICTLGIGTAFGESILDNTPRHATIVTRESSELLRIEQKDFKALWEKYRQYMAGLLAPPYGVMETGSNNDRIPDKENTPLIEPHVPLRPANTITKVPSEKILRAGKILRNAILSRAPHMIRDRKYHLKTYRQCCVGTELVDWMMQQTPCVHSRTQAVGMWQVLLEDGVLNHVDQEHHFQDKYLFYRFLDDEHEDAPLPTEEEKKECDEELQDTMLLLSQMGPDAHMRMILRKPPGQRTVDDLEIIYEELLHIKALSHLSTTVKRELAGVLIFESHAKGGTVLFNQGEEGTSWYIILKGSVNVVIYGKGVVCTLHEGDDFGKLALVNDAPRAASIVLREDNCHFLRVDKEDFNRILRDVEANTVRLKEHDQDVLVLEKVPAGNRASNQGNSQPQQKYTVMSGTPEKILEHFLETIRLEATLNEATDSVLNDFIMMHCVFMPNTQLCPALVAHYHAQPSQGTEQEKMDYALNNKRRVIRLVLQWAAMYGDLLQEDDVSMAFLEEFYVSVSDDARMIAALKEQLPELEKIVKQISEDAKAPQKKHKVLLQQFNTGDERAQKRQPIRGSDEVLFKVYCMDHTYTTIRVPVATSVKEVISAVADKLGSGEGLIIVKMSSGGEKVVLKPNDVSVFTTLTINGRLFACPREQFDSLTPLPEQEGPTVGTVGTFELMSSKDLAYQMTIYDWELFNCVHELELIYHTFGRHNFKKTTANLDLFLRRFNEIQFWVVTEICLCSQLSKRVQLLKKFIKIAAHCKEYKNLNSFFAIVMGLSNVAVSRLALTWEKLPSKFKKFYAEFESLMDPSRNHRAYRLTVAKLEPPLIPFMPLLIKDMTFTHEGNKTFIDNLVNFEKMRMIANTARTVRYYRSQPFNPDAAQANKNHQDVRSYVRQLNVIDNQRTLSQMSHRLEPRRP
Compound,Potency,outcome
COc1ccc2c3c(cccc13)C(=O)CC2,inactive,–
Cc1nc2ccccc2n2c(O)c(CC(=O)O)cc12,inactive,–
CC1=Nc2ccccc2/C1=C\c1nc(-c2ccc(F)cc2)oc1O,inactive,–
CCN1CCc2c(sc(NC(=O)CSc3ccccc3)c2-c2nc3ccccc3s2)C1,3.79 µM (active),–
Nc1ccc2c3c(cccc13)C(=O)N(c1ccccc1)C2=O,inactive,–
Cc1nn(C)c(C)c1N1C(=O)c2cccc3c(N)ccc(c23)C1=O,inactive,–
COCCn1c2nc(=O)n(-c3ccccc3)c(=O)c-2nc2ccccc21,75.7 µM (active),–
Cc1ccc[n+](-c2nc([O-])sc2C=O)c1,inactive,–
O=C(O)c1ccccc1C1=Nc2ccc(O)cc2Oc2cc(O)ccc21,inactive,–
COc1cccc2c1C(=O)c1c(O)c3c(c(O)c1C2=O)CC(O)(C(=O)CO)CC3OC1CC(N(C)C)C(O)C(C)O1 (stereo unspecified),inactive,–
Cc1ccccc1C(=O)Nc1ccc(C(=O)OCc2cc(=O)n3c4c(sc3n2)CCCC4)cc1,inactive,–
Cc1cc(/C=C2\SC(=S)N(C)C2=O)c(C)n1-c1ccccc1O,inactive,–
N#Cc1c(-c2cccs2)nc(SCC(=O)c2ccc(Br)cc2)[nH]c1=O,inactive,–
Cc1cccc(N2C(=O)c3cccc4c(N)ccc(c34)C2=O)c1,84.9 µM (active),–
CCN(CC)c1ccc2cc(S(=O)(=O)c3ccc(Cl)cc3)c(=O)oc2c1,42.6 µM (active),–
Cc1ccc2oc(=O)c(/C=C(\O)c3ccccc3)nc2c1,inactive,–

Compound,Potency,outcome
CCN(CC)c1ccc(/C=C(\C#N)C(=O)c2ccc(Br)cc2)cc1,inactive,–
O=c1c(/C=C(\O)c2ccc(F)cc2)nc2ccccc2n1-c1ccccc1,inactive,–
CCC1(c2ccccc2)NC(=O)N(CC(=O)Nc2ccc(OC)nc2)C1=O (stereo unspecified),inactive,–
Oc1ccc2nnc3c(Br)cnn3c2c1,inactive,–
O=C(NCc1ccc(F)cc1)c1cccc2c1C(=O)c1ccc(N3CCC(Cc4ccccc4)CC3)cc1S2(=O)=O,inactive,–
CCOc1cccc2sc(N3CCN(C(=O)C(C)(C)C)CC3)nc12,–,inactive [at 12.7 µM]
CCN(CC)c1ccc2cc(-c3nnc(-c4ccncc4)o3)c(=O)oc2c1,75.7 µM (active),–
Cc1ccc(OCc2nc3ccccc3n2CC(C)C)cc1,inactive,–
COc1cccc2c1C(=O)c1c(O)c3c(c(O)c1C2=O)CC(O)(C(C)=O)CC3OC1CC(N(C)C)C(O)C(C)O1 (stereo unspecified),inactive,–
CNc1ccc2c3c(cccc13)C(=O)N(C)C2=O,84.9 µM (active),–
CCOC(=O)C1=C(C)NC(SC)=C(C#N)C1CC(C)C (stereo unspecified),inactive,–
CCCn1c(O)c(N=Nc2ccc3ccccc3n2)c2ccccc21,21.3 µM (active),–
Cc1nc(Cl)c2c(n1)NC1=C(O2)C(=O)CCC1,inactive,–
COc1ccccc1NC(=O)/C(C#N)=C/c1cc([N+](=O)[O-])ccc1N1CCCC1,75.7 µM (active),–
COc1ccccc1NC(=O)c1sc2nc(Cc3ccccc3)cc(C(F)(F)F)c2c1N,inactive,–
Cn1nc(-c2ccccc2)c2nc3ccccc3nc21,75.7 µM (active),–

# Molecular target: Rap guanine nucleotide exchange factor 3 (Homo sapiens) (UniProt O95398)
# Assay: Counterscreen qHTS for antagonist of cAMP-regulated guanine nucleotide exchange factor 3 (EPAC1) (AID 1645888);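 note: fluorescence loss as bound BODIPY-GDP is released from Rap1B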
# Conditions: Rap1B-BODIPY-GDP nucleotide exchange, fluorescence; series mostly up to 154 µM
# Summary of the method: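 Measured: fluorescence of BODIPY-GDP bound to Rap1B, which falls as exchange proceeds. Conditions include 50 uM competing GDP, 5 and 30 min reads, and a later cAMP challenge for antagonist detection.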
# Rap guanine nucleotide exchange factor 3 (Homo sapiens), sequence (O95398 whole entry, looked up): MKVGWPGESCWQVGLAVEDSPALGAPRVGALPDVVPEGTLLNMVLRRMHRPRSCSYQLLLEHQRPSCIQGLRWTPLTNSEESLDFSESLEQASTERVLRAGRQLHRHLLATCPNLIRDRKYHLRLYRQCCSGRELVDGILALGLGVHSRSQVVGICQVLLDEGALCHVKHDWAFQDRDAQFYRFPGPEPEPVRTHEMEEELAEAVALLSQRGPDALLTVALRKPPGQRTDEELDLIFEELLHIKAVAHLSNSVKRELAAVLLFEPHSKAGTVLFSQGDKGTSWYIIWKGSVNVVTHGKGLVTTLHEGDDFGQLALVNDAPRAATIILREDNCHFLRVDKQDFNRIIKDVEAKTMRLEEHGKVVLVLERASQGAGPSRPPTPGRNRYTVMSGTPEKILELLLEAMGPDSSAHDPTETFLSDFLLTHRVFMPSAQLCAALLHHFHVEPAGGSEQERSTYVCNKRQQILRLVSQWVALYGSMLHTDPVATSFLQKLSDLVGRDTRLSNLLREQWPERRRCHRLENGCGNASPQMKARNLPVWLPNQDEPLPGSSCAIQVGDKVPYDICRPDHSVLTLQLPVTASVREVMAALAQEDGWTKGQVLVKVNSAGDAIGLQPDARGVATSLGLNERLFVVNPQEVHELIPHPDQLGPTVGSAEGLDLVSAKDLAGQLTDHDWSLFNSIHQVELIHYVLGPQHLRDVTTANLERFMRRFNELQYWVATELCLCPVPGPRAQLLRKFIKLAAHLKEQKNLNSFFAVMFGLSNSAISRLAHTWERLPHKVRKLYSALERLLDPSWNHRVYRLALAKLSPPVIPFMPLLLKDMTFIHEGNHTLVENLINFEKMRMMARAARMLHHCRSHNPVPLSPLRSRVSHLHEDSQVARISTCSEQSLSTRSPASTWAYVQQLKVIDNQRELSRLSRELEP
Compound,Potency,"activity change, negative = inhibition"
Cc1nc2ccccc2n2c(O)c(CC(=O)O)cc12,inactive,–
CC1=Nc2ccccc2/C1=C\c1nc(-c2ccc(F)cc2)oc1O,inactive,–
CCN1CCc2c(sc(NC(=O)CSc3ccccc3)c2-c2nc3ccccc3s2)C1,inactive,–
Cc1nn(C)c(C)c1N1C(=O)c2cccc3c(N)ccc(c23)C1=O,–,353% [at 30.8 µM] (inactive)
COc1ccc(C(C#N)=Cc2ccccc2OC)cc1,–,-8.61% [at 30.8 µM] (inactive)
Cc1ccc[n+](-c2nc([O-])sc2C=O)c1,inactive,–
O=C(O)c1ccccc1C1=Nc2ccc(O)cc2Oc2cc(O)ccc21,–,-1.01% [at 30.8 µM] (inactive)
COc1cccc2c1C(=O)c1c(O)c3c(c(O)c1C2=O)CC(O)(C(=O)CO)CC3OC1CC(N(C)C)C(O)C(C)O1 (stereo unspecified),–,33.3% [at 30.8 µM] (inactive)
CCN(CC)c1ccc2cc(S(=O)(=O)c3ccc(Cl)cc3)c(=O)oc2c1,inactive,–
Cc1ccc2oc(=O)c(/C=C(\O)c3ccccc3)nc2c1,–,0.517% [at 30.8 µM] (inactive)
CCN(CC)c1ccc(/C=C(\C#N)C(=O)c2ccc(Br)cc2)cc1,inactive,–
O=C1CSC(c2ccc(Cl)c(Cl)c2)N1c1nccs1 (stereo unspecified),inactive,–
O=c1c(/C=C(\O)c2ccc(F)cc2)nc2ccccc2n1-c1ccccc1,inactive,–
Cc1ccc2oc(=O)n(Cc3ccccc3)c2c1,–,1.72% [at 30.8 µM] (inactive)
CCC1(c2ccccc2)NC(=O)N(CC(=O)Nc2ccc(OC)nc2)C1=O (stereo unspecified),–,-15.6% [at 30.8 µM] (inactive)
Oc1ccc2nnc3c(Br)cnn3c2c1,inactive,–
O=C(C(=Cc1ccc(O)cc1)c1ccccc1)c1ccccc1,inactive,–
O=C(NCc1ccc(F)cc1)c1cccc2c1C(=O)c1ccc(N3CCC(Cc4ccccc4)CC3)cc1S2(=O)=O,–,83.7% [at 30.8 µM] (inactive)
CCN(CC)c1ccc2cc(-c3nnc(-c4ccncc4)o3)c(=O)oc2c1,inactive,–
CSc1ncccc1C(=O)OCc1c(F)cccc1Cl,inactive,–
COc1cccc2c1C(=O)c1c(O)c3c(c(O)c1C2=O)CC(O)(C(C)=O)CC3OC1CC(N(C)C)C(O)C(C)O1 (stereo unspecified),–,80.1% [at 30.8 µM] (inactive)
Cc1ccc(NC(=O)CSc2nnc(-c3cc4occc4n3C)n2-c2ccccc2C)c(Cl)c1,inactive,–
COc1ccc(/C=C2\C(=O)NC(=O)c3ccccc32)cc1OC,inactive,–
CC(=O)Nc1ccc(Nc2c3c4c(cccc4n(C)c2=O)C(=O)c2ccccc2-3)cc1,inactive,–
CCCn1c(O)c(N=Nc2ccc3ccccc3n2)c2ccccc21,inactive,–
Cc1nc(Cl)c2c(n1)NC1=C(O2)C(=O)CCC1,–,20% [at 30.8 µM] (inactive)
COc1ccccc1NC(=O)/C(C#N)=C/c1cc([N+](=O)[O-])ccc1N1CCCC1,inactive,–
COc1ccccc1NC(=O)c1sc2nc(Cc3ccccc3)cc(C(F)(F)F)c2c1N,–,-9.81% [at 30.8 µM] (inactive)
Cn1nc(-c2ccccc2)c2nc3ccccc3nc21,inactive,–
